The values below come from PubChem BioAssay (NCI).

Holding throughout (experiment): NCI-60 one-dose screen, 48 h (100 = growth as untreated, 0 = no growth, -100 = all killed)
Details in all cases: 10 µM unless noted

The test system of assay [1] is SR leukemia.
In assay [2] the test system is RPMI-8226 leukemia.
For assay [3], the system named is OVCAR-8 ovarian.
For assay [4], the system named is OVCAR-5 ovarian.
Assay [5] deals with OVCAR-4 ovarian.
The test system of assay [6] is SK-OV-3 ovarian.
In assay [7] the test system is IGROV1 ovarian.
In assay [8] the test system is HS 578T breast.
For assay [9], the system named is NCI/ADR-RES ovarian.
For assay [10], the system named is BT-549 breast.
Assay [11] concerns MDA-MB-435 melanoma.
Assay [12] relates to SW-620 colon.
In assay [13] the test system is MCF7 breast.
Assay [14] relates to HCT-116 colon.
For assay [15], the system named is HCC-2998 colon.
In assay [16] the test system is KM12 colon.
Assay [17] has as its system OVCAR-3 ovarian.
The test system of assay [18] is T-47D breast.

The structures appear in SMILES notation. The panel holds about 83,000 compounds, 20% with a hit somewhere; the sample as a whole holds those more often.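 Method: cells in 96-well plates; compound added at one concentration; 48 h incubation; percent growth measured; values under 10 scored active.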 Unmarked numbers belong to inactive results. Calls of active or inactive are those of the source.

For `Cc1ccc(N2C(=O)/C(=C/C=C/c3ccco3)SC2=S)cc1`, the growth in assay [1] was 56.6%; in [2] it was 75.3%; in [3], 99.2%; in assay [4] it was 103%; in [5], 92.4%; in [6] it was 107%. Also, the growth in [7] was 103%; in assay [8], 96.2%; in assay [9], 97.6%; in [10], 126%; in [11], 90.6%; in [12], 90.1%. Moreover, the growth was 66.4% in [13], 94.2% in [14], 101% in assay [15] and 95.4% in assay [16].
In the case of `Brc1ccccc1/C=N/Nc1nc(N/N=C/c2ccccc2Br)nc(N2CCOCC2)n1`, the growth in [1] was 63.9%; in assay [2], 65%; in assay [3], 96.6%; in assay [4], 111%; in assay [5], 96.2%; in [6], 114%. Further, the growth in [17] was 85.2%; in [8], 114%; in [9], 91.5%; in assay [18], 79%; in assay [10] it was 107%; in [11], 97.7%. For the same compound, the growth in assay [12] is 96.7%; in assay [13], 85.2%; in [14], 97.5%; in [15], 70.9%; in assay [16], 89.1%.
Regarding `O=C(Nc1ccc2c(ccn2Cc2ccccn2)c1)c1cnccn1`, the growth was 92.7% in [1]; 93.7% in [2]; 105% in assay [3]; 96.8% in [4]; 76% in [5]; 109% in [6]. Moreover, the growth in [7] is 79.7%; in assay [8], 104%; in assay [9] it was 107%; in assay [18], 101%; in [11], 100%; in assay [12], 93.7%. Moreover, the growth in assay [13] is 98.1%; in [14], 100%; in [16], 100%.
Take `COc1ccccc1NCc1cccn1Cc1ccc(F)cc1`: the growth in assay [1] is 100%; in assay [2], 95.2%; in assay [3] it was 103%; in assay [4], 95.7%; in assay [5], 96.9%; in assay [6], 116%. Besides, the growth was 112% in [17]; 105% in assay [8]; 93.7% in [9]; 97% in assay [18]; 93.3% in [10]; 99.6% in assay [11]. Further, the growth in assay [12] was 98.2%; in assay [13] it was 93.1%; in assay [14], 93.8%; in assay [15] it was 105%; in assay [16], 95.9%.
For the compound `COC(=O)c1[nH]nc2c1C1(C(=O)c3cccc4cccc1c34)C(C#N)=C(N)O2` (centres undefined), the growth in assay [1] was 115%; in [2], 104%; in [3], 92%; in [4], 101%; in assay [5], 97.5%; in assay [6], 85.3%. Moreover, the growth in assay [7] is 95.5%; in assay [8], 86.8%; in [9] it was 106%; in assay [10], 124%; in assay [11] it was 106%; in assay [12] it was 100%. For the same compound, the growth in [13] is 84.3%; in assay [14] it was 101%; in assay [16] it was 97.8%.
Consider `COCCNc1ccc2ncc(C#Cc3cncc(C(=O)Nc4ccc(CN5CCN(C)CC5)c(C(F)(F)F)c4)c3)n2n1`, for which the growth was -6.69% (active) in [1]; -26.7% (active) in [2]; -5.34% (active) in assay [3]; 3.94% (active) in assay [4]; -10.6% (active) in assay [5]; -63% (active) in assay [6]. The growth was -12% (active) in assay [7]; -33.9% (active) in assay [8]; 43.9% in [9]; -24.8% (active) in assay [11]; -54.1% (active) in assay [12]; -30.7% (active) in [13]. The growth in assay [14] is -66.9% (active); in assay [15], -23.6% (active); in assay [16], -9.09% (active).
As to `CC(=O)c1ccc(Nc2nc(SCC(C)C)nc(-c3ccccc3)c2C#N)cc1`, the growth was 110% in assay [1]; 111% in assay [2]; 70% in [3]; 109% in assay [4]; 103% in [5]; 79.7% in [6]. The growth in [17] was 122%; in [8], 44.6%; in assay [9] it was 89.1%; in assay [18], 94.5%; in [10] it was 92%; in assay [11] it was 106%. In addition, the growth in assay [12] was 117%; in assay [13] it was 100%; in assay [14], 83.7%; in [15], 105%; in assay [16] it was 112%.
As for `Cn1cc(-c2cc(N)n3nc(-c4cn(C)c5ccccc45)cc3n2)c2ccccc21`, the growth is -9.33% (active) in assay [1]; 18.7% in assay [2]; 85.4% in assay [3]; 114% in assay [4]; 95% in assay [5]; 137% in assay [6]. In addition, the growth in assay [8] is 124%; in assay [9], 91.3%; in [18], 90%; in assay [10], 128%; in assay [11], 0.548% (active); in assay [12], 85.9%. Further, the growth is 44.8% in [13], 62.1% in assay [14], 78.5% in assay [15] and 72.7% in [16].
As to `CC1=N[C@@H]2CN(C(=O)OC(C)(C)C)C[C@@H]2n2c1cc1ccccc1c2=O`, the growth was 99.9% in assay [1]; 101% in assay [2]; 101% in assay [3]; 107% in [4]; 107% in assay [5]; 92.5% in [6]. Besides, the growth in [7] was 107%; in assay [8], 101%; in [9] it was 100%; in [10], 144%; in assay [11], 108%; in assay [12] it was 107%. For the same compound, the growth is 95.6% in assay [13], 103% in assay [14], 107% in [15] and 97.5% in assay [16].
